Test results: PubChem BioAssay (NCI)
About 83,000 compounds went through this panel and 20% of them were active in at least one assay; those are over-represented in the sample as a whole.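 Single-dose data. Exposure time 48 hours. Values below 10 considered active.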 Values without a mark were called inactive. Activity calls are given as the source filed them.

tested on: HOP-92 NSCLC; test: NCI-60 one-dose screen, 48 h (100 = growth as untreated, 0 = no growth, -100 = all killed); conditions: 10 µM

SMILES	growth
Cc1ccc(C)c(COc2cc(NC(=O)c3ccc4c(c3)OCO4)ccc2N(C)S(C)(=O)=O)c1	23.1%
CCOC(=O)c1cc(C(=O)c2ccc(Cl)cc2)n2ccc(-c3cc[n+](CC(=O)c4ccc(OC)cc4)cc3)cc12	67.8%
Clc1ccc(C2=NN=C3C(Cc4ccccc4)=Nc4ccccc4N3C2)cc1	87.4%
O=C1c2ccccc2C(=O)c2c1ccc(C(Br)Br)c2[N+](=O)[O-]	38.8%
COc1ccc(-c2nc(-c3nc4ccc(C)cc4[nH]3)cc3c2[nH]c2ccccc23)cc1	33%
C(=N\Nc1ncnc2sc3c(c12)CCNC3)/c1cccc2ccccc12	93.4%
CC(=O)N[C@H](C(=O)N[C@@H](CCCNC(=N)N)C(=O)N[C@@H](CCCCN)C(=O)N[C@@H](CCCNC(=N)N)C(=O)NC(C(=O)N[C@@H](CC(C)C)C(=O)N[C@@H](CCCNC(=N)N)C(=O)N[C@@]1(C)CCC/C=C\CCC[C@@](C)(C(=O)N[C@@H](CCCNC(=N)N)C(=O)N[C@@H](CCC(=O)O)C(=O)N[C@@H](CC(C)C)C(=O)N[C@H](C(=O)N[C@@H](CCC(=O)O)C(N)=O)C(C)C)NC(=O)[C@H](CCC(N)=O)NC(=O)[C@H](CC(C)C)NC(=O)[C@H](CC(C)C)NC1=O)[C@@H](C)O)C(C)C (some centres not stated)	-76% (active)
Cc1noc(C)c1CSc1ccccc1C(=O)N1CCN(c2cccc(C(F)(F)F)c2)CC1	68.1%
C=CCn1c(SCC(=O)Nc2ccc(C(=O)/C=C/c3ccc(OC)cc3)cc2)nnc1-c1ccc(OC)c(OC)c1	83.2%
CNC(=O)c1cc(Oc2ccc3c(c2)sc2nc(-c4ccc(N)cc4)cn23)ccn1	58.4%
C/C(=N\O)c1ccc(NC(=O)CSc2nnc(-c3ccccc3)n2-c2ccccc2)cc1	30.1%
CCN(CC)CCCC(C)Nc1c2ccc(Cl)cc2nc2ccc(OC)cc12 (configuration not stated)	27.7%
CC[C@@H](C(=O)[C@@H](C)[C@@H](O)[C@H](C)[C@@H]1O[C@@H]([C@@H](CC)C(=O)N(CC)CC)CC[C@@H]1C)C1O[C@]2(C=CC(=O)[C@]3(CC[C@@](C)([C@H]4CC[C@](O)(CC)[C@H](C)O4)O3)O2)[C@H](C)C[C@@H]1C (some centres not stated)	-17.2% (active)
O=S(=O)(Oc1ccc(-c2ccc3sccc3c2)cc1)c1ccccc1	111%
COc1ccc(-c2cc(-c3ccc(Cl)cc3)nc(SCCCCCCC(=O)NO)n2)cc1OC	40.6%
CN1C(=O)C2(Nc3cc(Cl)ccc3S2)c2cc(Cl)ccc21 (configuration not stated)	71.7%
Nc1ccc(/C=N/Nc2ccnc3c(O)cccc23)c2cccnc12	88.1%
CN(C)CCOc1ccccc1NC1=C(Cl)C(=O)C(Nc2ccccc2OCCN(C)C)=C(Cl)C1=O	59.9%
CCn1c(SCCc2ccccc2)nnc1-c1nn(-c2ccc(Cl)cc2Cl)c(-c2ccc(Cl)cc2)c1C	85%
C=CCNCCN1C(=O)c2ccc3c4c(ccc(c24)C1=O)C(=O)N(CCNCC=C)C3=O	-34.5% (active)
COc1cc(C)ccc1Oc1nc(Nc2ccc(N3CCOCC3)cc2)ncc1NC(=O)Nc1cc(C(F)(F)F)cc(C(F)(F)F)c1	66.8%
COc1cccc(CNc2cccc3cn[nH]c23)c1O	72.3%
NS(=O)(=O)Oc1ccc(NC(=O)C2CCCCCC2)cc1	98.9%
COc1ccc(-c2n[nH]nc2-c2cc(OC)c3c(c2OC)OCO3)cc1	8.78% (active)
CCCN(CCC)C(=O)[C@H](CC)[C@@H]1CC[C@@H](C)[C@@H]([C@H](C)[C@@H](O)[C@@H](C)C(=O)[C@H](CC)C2O[C@]3(C=C[C@@H](O)[C@]4(CC[C@@](C)([C@H]5CC[C@](O)(CC)[C@H](C)O5)O4)O3)[C@H](C)C[C@@H]2C)O1 (some centres not stated)	-21.1% (active)
COc1cc(-c2nc3ccccc3o2)cc(CN2CCCCC2)c1O	103%
CC(=O)N[C@H](C(=O)N[C@@H](CCCNC(=N)N)C(=O)N[C@@H](CCCCN)C(=O)N[C@@H](CCCNC(=N)N)C(=O)N[C@]1(C)CCC/C=C\CCC[C@@](C)(C(=O)N[C@@H](CC(C)C)C(=O)N[C@@H](CC(C)C)C(=O)N[C@@H](CCC(N)=O)C(=O)N[C@@H](CCC(=O)O)C(=O)N[C@@H](CCCNC(=N)N)C(=O)N[C@@H](CCC(=O)O)C(=O)N[C@@H](CC(C)C)C(=O)N[C@H](C(=O)N[C@@H](CCC(=O)O)C(N)=O)C(C)C)NC(=O)[C@H](CCCNC(=N)N)NC(=O)[C@H](CC(C)C)NC1=O)C(C)C	115%
